Data on 10 molecules can be found in PubChem BioAssay AID493036 (Sanford-Burnham Center for Chemical Genomics, 2011).

Assay [1] is described as follows: NTR1-driven beta-arrestin-GFP spot formation – imaging, U2OS cells, high content, primary screen (AID 493036).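 For activation: 0% = DMSO without peptide and 100% = 100 nM NTR1 peptide.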 The settings on record: agonist mode, measured here: cell count, cytotoxicity flag, at 20 µM.
Assay [2] addresses Neurotensin receptor type 1 (Homo sapiens) (UniProt P30989). The description is as above. The following applies: agonist mode, at 20 µM, stronger effect = higher value.

Among all 330,000 compounds or so, about 560 (0.17%) were called active.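 Rule for the calls: active = activation at or above 40% of the spot to cytoplasm intensity ratio, with at least 20 cells analyzed; inconclusive = wells under 20 cells, flagged as cytotoxic or low count; inactive = the rest.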 The entries come from a sample that favours actives as a whole.

Sequence of Neurotensin receptor type 1 (Homo sapiens) (P30989 whole entry, looked up): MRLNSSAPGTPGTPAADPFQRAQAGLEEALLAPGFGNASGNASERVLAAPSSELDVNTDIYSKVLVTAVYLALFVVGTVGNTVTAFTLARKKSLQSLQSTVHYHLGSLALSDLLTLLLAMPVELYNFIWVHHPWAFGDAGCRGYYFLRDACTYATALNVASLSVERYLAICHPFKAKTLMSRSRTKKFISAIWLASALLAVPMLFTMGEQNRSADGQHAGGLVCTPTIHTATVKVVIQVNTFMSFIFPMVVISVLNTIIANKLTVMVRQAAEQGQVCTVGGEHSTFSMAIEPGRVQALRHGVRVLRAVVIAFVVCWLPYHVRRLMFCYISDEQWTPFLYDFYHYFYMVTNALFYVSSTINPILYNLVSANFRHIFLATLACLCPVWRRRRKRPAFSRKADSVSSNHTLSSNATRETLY

With `COC(=O)C1=C(c2cc3ccccc3s2)C[C@@H]2CC[C@H]1N2C(=O)NCCO`, the cell count in assay [1] is 97 cells. For the same molecule, in assay [2], the activation is 0.3% (inactive).

`COc1cccc(N2C(=O)NC(=O)/C(=C\c3ccc([N+](=O)[O-])s3)C2=O)c1` displayed a cell count in assay [1] of 25 cells. Besides, in assay [2], the activation was -0.6% (inactive).

With `CC1CCCCN1Cc1cccnc1` (stereo not given), the cell count in assay [1] was 41 cells. Moreover, the activation in assay [2] is 1.8% (inactive).

For `O=C1NC(=O)N(c2ccccc2)C(=O)/C1=C/c1ccc([N+](=O)[O-])s1`, the cell count in assay [1] was 47 cells. In addition, the activation in assay [2] was -0.1% (inactive).

As to `O=C1NC(=O)N(CCc2ccc(F)cc2)C(=O)/C1=C/C=C/c1ccccc1`, the cell count in assay [1] was 50 cells. Besides, in assay [2], the activation was 41.5% (active).

With `O=C(CCCn1c(=O)[nH]c2cc(Cl)ccc2c1=O)N1CCC2(CC1)OCCO2`, the cell count in assay [1] is 62 cells. Moreover, the activation in assay [2] is 1.7% (inactive).

`O=C(O)COc1ccccc1/C=C1\C(=O)NC(=O)N(CCC2=CCCCC2)C1=O` came in with a cell count in assay [1] of 52 cells. Besides, in assay [2], the activation was 0% (inactive).

Consider `COc1ccc(C(=O)C2CN(C)CC2C(=O)c2ccc(OC)cc2)cc1` (stereo not given), for which the cell count in assay [1] was 41 cells. Also, in assay [2], the activation was -0.1% (inactive).

In assay [1], `O=C1NC(=O)N(Cc2ccco2)C(=O)/C1=C\c1ccc(-c2ccc(F)cc2)o1` yielded a cell count of 62 cells. In addition, the activation in assay [2] is 23.3% (inactive).

Take `Cc1cccc(N2C(=O)NC(=O)/C(=C\c3cnn(-c4ccccc4)c3)C2=O)c1`: the cell count in assay [1] worked out at 57 cells. In assay [2], the activation is 45.7% (active).
